# Experimental data reported in ChEMBL document CHEMBL1157539, “Thousands of chemical starting points for antimalarial lead identification” (Nature, 2010).
# Key:
# Assay type in all cases: functional
# Plasmodium falciparum [1] = assay: GSK_TCMDC: Inhibition of Plasmodium falciparum 3D7 in whole red blood cells, using parasite LDH activity as an index of growth. Test compounds present at 2uM
# Plasmodium falciparum [2] = assay: GSK_TCMDC: Inhibition of Plasmodium falciparum Dd2 in whole red blood cells, using parasite LDH activity as an index of growth. Test compounds present at 2uM
# HepG2 = assay: GSK_TCMDC: Percent inhibition of human HepG2 cell line. Test compounds present at 10uM.
SMILES,Inhibition (Plasmodium falciparum [1]),Inhibition (Plasmodium falciparum [2]),Inhibition (HepG2)
CCCCCN(C(=O)Nc1cc(C(F)(F)F)cc(C(F)(F)F)c1)C(C)c1nc2ccccc2c(=O)n1CC (stereo not drawn),100%,100%,0%
COc1ccc(-c2ccc(NC(=O)c3cccc(Cl)c3)cc2)cc1CNC(C)C.O=C(O)C(F)(F)F,100%,88%,26%
O=C(NCCc1ccccc1)N(Cc1ccccc1-c1cccc(CNCc2ccc3c(c2)OCO3)c1)C1CCN(Cc2ccccc2)CC1.O=C(O)C(F)(F)F,93%,77%,29%
COc1ccc(Cl)cc1S(=O)(=O)Nc1cccc(CCN2CCC(N3CCCCC3)CC2)c1,100%,9%,33%
CCCCCCCc1c(C)nc2ccccc2c1O,98%,96%,0%
CCCCCC(C)(C)NC[C@@H](O)[C@H](Cc1ccccc1)NC(=O)c1cc(NCC)cc(N2CCCC2=O)c1.O=CO,99%,97%,9%
COc1cc2nc(N3CCC(CNC(=O)c4cc(Br)c(Br)s4)CC3)nc(N)c2cc1OC.O=C(O)C(F)(F)F,100%,97%,22%
COc1ccc2ncc(F)c(CCN3CC(O)C(CNCc4ccc5oc(=O)ccc5c4)C3)c2n1.Cl (stereo not drawn),89%,6%,18%
Cc1ccc2[nH]c(C3CCCNC3)c(-c3ccncc3)c2c1 (stereo not drawn),100%,22%,10%
OCCCCCCNc1ccnc2[nH]c3ccc(I)cc3c12,100%,61%,27%
Cl.Oc1ccc2c(c1CNC1CCCCC1)CCCC2,98%,94%,0%
COc1cc(NC(=O)CCCCCCCN2CCN(C)CC2)c2ncccc2c1,95%,83%,2%
CC(C)NCc1ccc(-c2ccc(CN3CCCC(c4ccccc4)C3)cc2)c(C(=O)NCC2CCCCC2)c1.O=C(O)C(F)(F)F (stereo not drawn),97%,53%,79%
COc1cc(Nc2nccc(NCC(O)c3ccc(C(F)(F)F)cc3)n2)cc(OC)c1OC (stereo not drawn),91%,14%,45%
C=CCn1c(Sc2ccc(C#N)c([N+](=O)[O-])c2)nnc1-c1ccc(OC)cc1,96%,74%,0%
CN1CCN(CC(=O)Nc2cccc(-c3cccc(-c4nc5cc(C(F)(F)F)ccc5[nH]4)c3)c2)CC1,100%,98%,26%

SMILES,Inhibition (Plasmodium falciparum [1]),Inhibition (Plasmodium falciparum [2]),Inhibition (HepG2)
CN1CCN(CCCN(Cc2csc(-c3ccc(CNCc4ccccc4)cc3)n2)S(=O)(=O)c2ccc(F)cc2)CC1.O=C(O)C(F)(F)F,100%,80%,21%
COc1cc(Cc2cnc(N)nc2N)ccc1OCc1ccc(-c2ccccc2C#N)cc1,93%,3%,32%
Oc1ccccc1CNC1CCCCC1NCc1ccccc1O (stereo not drawn),96%,66%,53%
COc1ccc(OCCCON)cc1.Cl,98%,0%,3%
Nc1nc(N)c2c(Cl)c(N3CCOCC3)ccc2n1,96%,3%,65%
Fc1ccc2[nH]c(-c3cccc(-c4ccc(CN5CCN(c6ccncc6)CC5)cc4)c3)nc2c1.O=C(O)C(F)(F)F,100%,67%,39%
CC1SC(=S)NC1C(=O)O (stereo not drawn),94%,0%,3%
COc1ccc2nccc([C@@H](O)CN3CCC(NC(=O)c4cc5c(F)cc(F)cc5[nH]4)CC3)c2n1,100%,74%,32%
Nc1ccnc(N2CCC(CCOc3cc(C(F)(F)F)nc4c(C(F)(F)F)cccc34)CC2)c1,98%,17%,35%
CC(=O)N1N=C(c2ccccc2)Sc2c1nc(-c1ccc(Cl)cc1)n2C(C)=O,94%,18%,0%
CC(=O)NCCNc1nccc(N2CCc3ncnc(Nc4ccc(OCc5cccc(F)c5)c(Cl)c4)c3C2)n1,100%,100%,10%
Cc1cc(-c2cccc(CNCc3ccc(F)cc3)c2)ccc1S(=O)(=O)NCCN1CCCC1.O=C(O)C(F)(F)F,100%,64%,49%
O=C(NCCCCCN1CCCN(C(=O)Nc2ccc(Cl)c(C(F)(F)F)c2)CC1)C1CC1c1ccc(Cl)c(Cl)c1 (stereo not drawn),100%,1%,41%
COc1cccc(-c2nc3c(N4CCN(c5ccncc5)CC4)cccc3n2CC2CCCCCN2)n1.O=C(O)C(F)(F)F (stereo not drawn),91%,31%,12%
CCOc1cc(C(=O)Nc2ccccc2N2CCN(S(C)(=O)=O)CC2)cc(OCC)c1OCC,91%,80%,0%
